The text below walks through data of PubChem BioAssay AID463173 (ICCB-Longwood Screening Facility, Harvard Medical School, 2010).

Among all 52,000 compounds or so, about 4,300 (8.3%) were called active. What follows is part of a selection rich in actives, with near analogues and random picks from the rest. Unmarked numbers belong to inactive results. Rule as the data show it: active = survival mostly below about 52% (no sharp cut-off); inactive = mostly above about 56%.

The test system of the test is DeltatarO mutant. Description: S. aureus survival, RN4220 and DeltatarO strains – OD600, teichoic acid synthesis inhibitors, primary screen (AID 463173). As to conditions: S. aureus RN4220 wild type/DeltatarO growth, OD600, 18 h, hits give low values, screened at 18.75 µg/mL (by protocol).
Turning to `Cc1nc2nc(SCC(=O)NCCc3ccccc3)nn2c(C)c1Cc1c(F)cccc1Cl`, the survival is 37% (active).
As for `COc1ccc(NC(=O)CC2Nc3cccc4cccc(c34)NC2=O)cc1` (configuration not stated), the survival is 41% (active).
Consider `CCN(CC)c1cc(NC2CCCCC2)c2c3c(onc13)-c1ccccc1C2=O`, for which the survival is 1% (active).
As for `Cc1cc(C)c2[nH]c(=O)c(C(c3nnnn3C(C)(C)C)N(CCc3ccc(F)cc3)Cc3ccco3)cc2c1` (configuration not stated), the survival was 87%.
Under `COc1cc(Cl)c(C)cc1NC(c1ccccc1)c1nnc(-c2ccccc2Cl)o1` (configuration not stated) stands 69%; under `CCC(Sc1nnc2c(n1)[nH]c1ccccc12)C(=O)Nc1ccccc1OC` (configuration not stated), 56%; under `CCN1C(=O)C(O)(c2c[nH]c3ccccc23)c2cc(Br)ccc21` (configuration not stated), 55% (active).
For the molecule `COc1cccc(CNC(=O)CSc2ccc(-c3sc(-c4ccccc4)nc3C)nn2)c1`, the survival was 26%.
The same measure for `Cc1ccc(NC(=O)Cn2c(=O)cc(-c3ccccc3)c3c(C)nn(C)c32)c(Cl)c1`: 78%; for `CCOC(=O)c1ccc(NC(=O)Cc2ccc(-n3c(CC)nc4cccnc43)cc2)cc1`: 68%; for `CN(c1ncnc2c1c(-c1ccccc1)cn2-c1cccc(Cl)c1)C1CCCCC1`: 83%.
As to `CCOc1ccc2nc(Cl)c(C3CC(c4ccc(C)cc4)=NN3C(=O)CCC(=O)O)cc2c1` (configuration not stated), the survival is 50%.
The same measure for `Cc1oc2ncnc(N3CCOCC3)c2c1C(=O)NCc1ccc(Cl)cc1`: 94%; for `Cc1ccc(CNC(=O)CCN2C(=O)C(C)Oc3ccc(C)cc32)cc1` (configuration not stated): 128%.
Under `Cc1ccc2c(c1)NC(=O)C(CC(=O)Nc1ccccc1Cl)O2` (configuration not stated) stands 77%; under `Cc1ccc(-c2nc(C(=O)Nc3cccc(C#N)c3)c3n2CCCCC3)cc1`, 88%.
Take `Cc1c(C(=O)N2CCCCC2)c(S(=O)(=O)NCc2ccc(N(C)C)cc2)c(C)n1C`: the survival is 120%.
The same measure for `COc1ccc(-c2noc(-c3ccc(NCc4ccccc4OC)c([N+](=O)[O-])c3)n2)cc1`: 57%.
Under `CCOc1ccc(OCC)c(NS(=O)(=O)c2ccc3[nH]c(=O)ccc3c2)c1` stands 8% (active); under `COc1ccc(-n2nc(C(=O)NCCc3ccc(OC)c(OC)c3)c3c4ccccc4n(C)c3c2=O)cc1`, 89%.
The same measure for `CCOC(=O)c1ccc(NC(=O)c2noc3c2CCCC3)cc1`: 0% (active); for `COc1ccc(C(=O)NCC(c2cccnc2)N2CCc3ccccc32)cc1OC` (configuration not stated): 57%; for `Cc1cn(C)c(CC(=O)NCc2ccccc2)c1C(=O)O`: 85%.
As to `Cc1cc2c(cc3c(SCC(=O)Nc4ccc(Cl)cc4F)nncn32)o1`, the survival was 36% (active).
Under `Cc1ccc(Cl)cc1NC(=O)Cn1c(=O)c(CNc2ccccc2)cc2cc3c(cc21)OCCO3` stands 95%.
Under `COc1ccc(CC(=O)NC2CC(=O)N(c3ccc(C)c(C)c3)C2)cc1OC` (configuration not stated) stands 63%; under `CCOC(=O)Cc1csc(NC(=O)CSc2nc3c(C)c(C)ccc3cc2C#N)n1`, 78%.
